Where “and” joins values, the source holds several entries; their conditions need not be identical. Equal values may be shown once. A number with no mark means an inactive call.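 How the source made its calls, unless noted: active means compounds whose cell count with miR-34 switched on is under 0.7 times the count with it off; inactive means the rest.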

One experiment deals with Aerobactin synthetase IucA (Klebsiella pneumoniae). Put plainly: inhibition of K. pneumoniae IucA enzyme – biochemical, Tocris library, absorbance (AID 1345561; call rule not given here;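 further: 100% = enzyme without compound and 0% = no enzyme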). As to conditions: purified IucA enzyme assay, absorbance (OD) read-out; hits give low values;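 tested at 8 µM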.
Take `COC1CCC2NC(C(=O)c3ccccc3)CC2C1` (stereo not drawn): the remaining activity (as a rule, the signal under treatment as a percentage of the control signal) was 86.6%.
`O=C(O)/C=C/CO`: the remaining activity is 109%.
Still for that read-out and setting: in the case of `CCOC(=O)c1ncn2c1CN(C)C(=O)c1cc(N=[N+]=[N-])ccc1-2` it was 97.3%; in that of `C(=C\c1ccccc1)/CN1CCN(CCOC(c2ccccc2)c2ccccc2)CC1`, 119%.
Take `C=C(C)[C@@H]1CCC(C)=C[C@H]1c1c(OC)cc(C)cc1OC`: the remaining activity was 106%.
Take `C[C@H](N)Cn1ccc2cc(F)c(Cl)cc21`: the remaining activity was 103%.
In the case of `CCOC(=O)c1ncc2[nH]c3ccc(OCc4ccccc4)cc3c2c1COC`, the remaining activity is 105%.
As to `Cc1[nH]c2ccc(Cl)cc2c1C1=CCNCC1`, the remaining activity was 103%.
Take `CCC(Oc1ccc(Cl)cc1)C(=O)OC1CC2CCC(C1)N2C` (stereo not drawn): the remaining activity was 88.1%.
Turning to `NCC(CS(=O)(=O)O)c1ccc(Cl)cc1` (stereo not drawn), the remaining activity was 108%.
As to `CN1[C@@H]2CC[C@H]1CC(OC(=O)N1Cc3ccccc3NC1=O)C2` (stereo partly drawn), the remaining activity was 119%.
In the case of `Cc1[nH]cnc1CCN`, the remaining activity is 109%.
On the same count and under the same terms, in the case of `Cc1cc(C)cc(C(=O)OC2CC3CCC(C2)N3C)c1` (stereo not drawn) it was 86.6%.
Turning to `CCN1C[C@]2(COC(=O)c3ccccc3N3C(=O)C[C@H](C)C3=O)CC[C@H](OC)[C@]34C2[C@H](OC)[C@](O)([C@H]13)[C@@]1(O)C[C@H](OC)[C@H]2C[C@@H]4[C@@H]1[C@H]2OC`, the remaining activity is 128%.
For `CC[N+](CC)(CCCNC1=CC(=O)C(NCCC[N+](CC)(CC)Cc2ccccc2)=CC1=O)Cc1ccccc1`, the remaining activity is 81.3%.
For `CCOc1cncc(/C=C/CCNC)c1`, the remaining activity was 108%.
With `Clc1ccc(C2=CCCC3CCC2N3)cn1` (stereo not drawn), the remaining activity was 101%.
With `CN1CC[C@@H]2CN3CCc4cccc(c43)[C@@H]2C1`, the remaining activity was 120%.
As for `Cn1c2c(c3ccccc31)CCNCC2`, the remaining activity is 98.4%.
In the case of `CCCCCCC[n+]1ccc(-c2cc[n+](CCCCCCC)cc2)cc1`, the remaining activity is 77%.
With `C[C@H](Cc1ccc(OCC(=O)O)cc1)NC[C@H](O)c1cccc(Cl)c1`, the remaining activity was 121%.
On to `CN1Cc2ccccc2[C@@H]2c3cccc4[nH]cc(c34)C[C@H]21`, for which the remaining activity is 114%.
`CC1=C(O)C(=O)[C@@H]2O[C@@H]2C1=O`: the remaining activity is 113%.

Test system in another experiment: not listed separately
Put plainly: viability loss with induced miR-34 in A549 – imaging, A549 dox-inducible miR-34, nuclei and caspase counts, primary screen (AID 1347080). As to conditions: A549 miR-34 inducible, Hoechst nuclei count, 48 h; hits give low values.
As for `O=C1/C(=C/c2ccccc2)C[C@@]2(O)C3Cc4ccc(O)c5c4[C@@]2(CCN3CC2CC2)[C@H]1O5`, the fold change was 1.1.
`c1ccc(CC(c2ccccc2)N2CCCCC2)cc1` (stereo not drawn): the fold change is 0.958.
On to `CC(C)CC(N)C1(c2ccc(Cl)cc2)CCC1` (stereo not drawn), for which the fold change was 1.01.
Regarding `O=C1CSC(c2ccccc2Cl)c2cc(Cl)ccc2N1` (stereo not drawn), the fold change is 0.848 and 0.875.

The experiment is the same for the next values; noted with them: A549 miR-34 inducible, Hoechst nuclei count, 48 h; hits give low values; cell number ratio, induced over uninduced.
Consider `Fc1ccc(C(OCCN2CCN(C/C=C/c3ccccc3)CC2)c2ccc(F)cc2)cc1`, for which the fold change is 0.843.
`O=C1Nc2cc(Cl)c(Cl)cc2N2CCNCC12` (stereo not drawn): the fold change is 0.949.
As to `CC(C)(C)NCC(O)COc1cccc2[nH]c(C#N)cc12` (stereo not drawn), the fold change was 0.911.
Regarding `Cc1o[nH]c(=O)c1C[C@H](N)C(=O)O`, the fold change was 1.04.
Turning to `C[C@H](N)Cc1cnc[nH]1`, the fold change is 0.997.
Same read-out and setting: in the case of `CCCOc1ccc2[nH]cc(C3=CCNCC3)c2n1` it was 0.982; in that of `CCCCCOc1c(OC)ccc2cc(C(=O)NCc3ccc4c(c3)OCO4)c(=O)[nH]c12`, 1.04.
Regarding `CCN(CC)CCO[C@H]1CC[C@@]2(C)C(=CC[C@@H]3[C@@H]2CC[C@]2(C)C(=O)CC[C@@H]32)C1`, the fold change is 0.896 and 0.878.
Regarding `CC(=O)N1CC[N+](C)(C)CC1`, the fold change was 0.94.
Regarding `O=C(O)CCC(CP(=O)(O)O)C(=O)O` (stereo not drawn), the fold change was 0.917.
With `COc1cc2c(cc1O)C(CCc1ccc(Cl)cc1)N(C)CC2` (stereo not drawn), the fold change was 0.951.
Regarding `N[C@]1(C(=O)O)CC[C@@H](C(=O)O)C1` (racemic), the fold change was 0.971.
Take `c1ccc(C2CNCc3ccccc32)cc1` (stereo not drawn): the fold change is 0.949.
Take `COC1CCC2NC(C(=O)c3ccccc3)CC2C1` (stereo not drawn): the fold change was 1.14.
With `O=C(O)/C=C/CO`, the fold change is 0.992.
On to `CCOC(=O)c1ncn2c1CN(C)C(=O)c1cc(N=[N+]=[N-])ccc1-2`, for which the fold change is 0.891.
Regarding `C(=C\c1ccccc1)/CN1CCN(CCOC(c2ccccc2)c2ccccc2)CC1`, the fold change is 0.938.
Same read-out and setting: in the case of `C=C(C)[C@@H]1CCC(C)=C[C@H]1c1c(OC)cc(C)cc1OC` it was 0.943 and 0.926.
With `C[C@H](N)Cn1ccc2cc(F)c(Cl)cc21`, the fold change was 0.874.
With `CCOC(=O)c1ncc2[nH]c3ccc(OCc4ccccc4)cc3c2c1COC`, the fold change was 0.974.
In the case of `Cc1[nH]c2ccc(Cl)cc2c1C1=CCNCC1`, the fold change was 0.919.
Regarding `CCC(Oc1ccc(Cl)cc1)C(=O)OC1CC2CCC(C1)N2C` (stereo not drawn), the fold change was 0.91.
The same measure, in the same setting: in the case of `NCC(CS(=O)(=O)O)c1ccc(Cl)cc1` (stereo not drawn) it was 0.961; in that of `CN1[C@@H]2CC[C@H]1CC(OC(=O)N1Cc3ccccc3NC1=O)C2` (stereo partly drawn), 0.979.
For the compound `Cc1[nH]cnc1CCN`, the fold change was 0.956.
Same read-out and setting: in the case of `Cc1cc(C)cc(C(=O)OC2CC3CCC(C2)N3C)c1` (stereo not drawn) it was 0.914.
Same read-out and setting: the value for `CCN1C[C@]2(COC(=O)c3ccccc3N3C(=O)C[C@H](C)C3=O)CC[C@H](OC)[C@]34C2[C@H](OC)[C@](O)([C@H]13)[C@@]1(O)C[C@H](OC)[C@H]2C[C@@H]4[C@@H]1[C@H]2OC` was 0.94; that for `CC[N+](CC)(CCCNC1=CC(=O)C(NCCC[N+](CC)(CC)Cc2ccccc2)=CC1=O)Cc1ccccc1` was 0.951; that for `CCOc1cncc(/C=C/CCNC)c1` was 0.967.
Consider `Clc1ccc(C2=CCCC3CCC2N3)cn1` (stereo not drawn), for which the fold change is 0.907.
As for `CN1CC[C@@H]2CN3CCc4cccc(c43)[C@@H]2C1`, the fold change is 0.917.
As for `Cn1c2c(c3ccccc31)CCNCC2`, the fold change was 0.896.
Consider `CCCCCCC[n+]1ccc(-c2cc[n+](CCCCCCC)cc2)cc1`, for which the fold change is 1.13.
Turning to `C[C@H](Cc1ccc(OCC(=O)O)cc1)NC[C@H](O)c1cccc(Cl)c1`, the fold change was 0.941.
For the compound `CN1Cc2ccccc2[C@@H]2c3cccc4[nH]cc(c34)C[C@H]21`, the fold change is 0.936.
In the case of `CC1=C(O)C(=O)[C@@H]2O[C@@H]2C1=O`, the fold change is 0.983.

Source of the values: PubChem BioAssay.
